Measurements reported in PubChem BioAssay AID1159580 (chemical genetic matrix, 2015).
Where “and” joins values, the source holds several entries; their conditions need not be identical. Equal values may be shown once. Hit rate of the full screen: of about 5,500 compounds, about 2,000 (36%) were called active. About 18% were inconclusive and are not listed. Rule as the data show it: active = normalized growth mostly below about 0.91 (no sharp cut-off); inconclusive = no clear call, values can overlap the other calls; inactive = mostly above about 0.92. Some of the results follow.

Assay: chemical genetic growth profiling, strain panel (AID 1159580);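 also: tested at 20 µM; growth read once vehicle control cultures reached saturation at 30 °C; 1 = growth at the plate median or of vehicle wells; lower values mean less growth of the strain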
Details: S. cerevisiae deletion strains, growth OD

Measured: normalized growth

CCN(CC)CCOc1ccc(/C(=C(\Cl)c2ccccc2)c2ccccc2)cc1
0.0542 (active) and 0.924 (inactive): locus YHR030C, strain SLT2, stronger effect = lower value
0.0616 (active) and 0.946 (inactive): locus YJL095W, strain BCK1, stronger effect = lower value
inactive: locus YHR079C, strain IRE1, stronger effect = lower value 0.945 | locus YIL125W, strain kgd1, stronger effect = lower value 0.983 | locus YJR066W, strain TOR1, stronger effect = lower value 0.982
active: locus YAL013W, strain DEP1, stronger effect = lower value 0.0553 | locus YAL021C, strain ccr4, stronger effect = lower value 0.064 | locus YAL026C, strain drs2, stronger effect = lower value 0.0617 | locus YAL030W, strain snc1, stronger effect = lower value 0.076 | locus YBL061C, strain skt5, stronger effect = lower value 0.0714 | locus YBR009C, strain hhf1, stronger effect = lower value 0.0875 | locus YBR021W, strain FUR4, stronger effect = lower value 0.089 | locus YBR023C, strain chs3, stronger effect = lower value 0.0792 | locus YBR171W, strain sec66, stronger effect = lower value 0.17 | locus YBR229C, strain ROT2, stronger effect = lower value 0.0488 | locus YBR231C, strain swc5, stronger effect = lower value 0.0847 | locus YBR279W, strain paf1, stronger effect = lower value 0.265 | locus YCL011C, strain gbp2, stronger effect = lower value 0.0699 | locus YCL016C, strain dcc1, stronger effect = lower value 0.203 | locus YCL029C, strain bik1, stronger effect = lower value 0.0627 | locus YCL069W, strain vba3, stronger effect = lower value 0.11 | locus YCR088W, strain abp1, stronger effect = lower value 0.107 | locus YDL005C, strain med2, stronger effect = lower value 0.11 | locus YDL035C, strain GPR1, stronger effect = lower value 0.0517 | locus YDL040C, strain nat1, stronger effect = lower value 0.479 | locus YDL074C, strain BRE1, stronger effect = lower value 0.0809 | locus YDL101C, strain DUN1, stronger effect = lower value 0.0611 | locus YDL185W, strain tfp1, stronger effect = lower value 0.124 | locus YDL192W, strain arf1, stronger effect = lower value 0.0614 | locus YDR001C, strain nth1, stronger effect = lower value 0.216 | locus YDR069C, strain doa4, stronger effect = lower value 0.0706 | locus YDR101C, strain arx1, stronger effect = lower value 0.0624 | locus YDR137W, strain rgp1, stronger effect = lower value 1.41 [resistant] | locus YDR159W, strain sac3, stronger effect = lower value 0.105 | locus YDR162C, strain NBP2, stronger effect = lower value 0.0484 | locus YDR195W, strain ref2 0.235 | locus YDR297W, strain sur2, stronger effect = lower value 0.0942 | locus YDR318W, strain mcm21, stronger effect = lower value 0.0641 | locus YDR334W, strain swr1, stronger effect = lower value 0.0931 | locus YDR335W, strain msn5, stronger effect = lower value 0.093 | locus YDR388W, stronger effect = lower value 0.055 | locus YDR392W, strain spt3, stronger effect = lower value 0.0803 | locus YDR502C, strain sam2, stronger effect = lower value 0.0655 | locus YEL003W, strain gim4, stronger effect = lower value 0.133 | locus YEL037C, strain rad23, stronger effect = lower value 0.099 | locus YEL061C, strain CIN8 (second series), stronger effect = lower value 0.3 | locus YEL061C, strain CIN8, stronger effect = lower value 0.0516 | locus YER015W, strain faa2, stronger effect = lower value 0.143 | locus YER016W, strain bim1, stronger effect = lower value 0.218 | locus YER110C, stronger effect = lower value 0.0804 | locus YER111C, strain swi4, stronger effect = lower value 0.529 | locus YER155C, strain BEM2 (second series), stronger effect = lower value 0.851 | locus YER155C, strain BEM2, stronger effect = lower value 0.0653 | locus YER167W, strain BCK2, stronger effect = lower value 0.0512 | locus YFR010W, strain ubp6, stronger effect = lower value 0.0804 | locus YGL078C, strain dbp3, stronger effect = lower value 0.919 | locus YGL086W, strain mad1, stronger effect = lower value 0.0596 | locus YGL167C, strain pmr1, stronger effect = lower value 0.244 | locus YGL173C, strain kem1, stronger effect = lower value 0.497 | locus YGL227W, strain vid30, stronger effect = lower value 0.144 | locus YGL240W, strain doc1, stronger effect = lower value 0.228 | locus YGL248W, strain PDE1, stronger effect = lower value 0.0492 | locus YGL253W, strain hxk2, stronger effect = lower value 0.0662 | locus YGR135W, strain pre9, stronger effect = lower value 0.069 | locus YGR252W, strain gcn5, stronger effect = lower value 0.178 | locus YHR013C, strain ard1, stronger effect = lower value 0.134 | locus YHR027C, strain rpn1, stronger effect = lower value 0.109 | locus YHR079C, strain IRE1 (second series), stronger effect = lower value 0.0584 | locus YHR094C, strain hxt1, stronger effect = lower value 0.0617 | locus YHR129C, strain ARP1, stronger effect = lower value 0.0567 | locus YHR142W, strain chs7, stronger effect = lower value 0.08 | locus YHR200W, strain rpn10, stronger effect = lower value 0.0639 | locus YIL066C, strain RNR3, stronger effect = lower value 0.0508 | locus YIL073C, strain SPO22, stronger effect = lower value 0.106 | locus YIR030C, strain dcg1, stronger effect = lower value 0.0601 | locus YJL092W, strain hpr5, stronger effect = lower value 0.193 | locus YJL095W, strain BCK1 (second series), stronger effect = lower value 0.0616 | locus YJL115W, strain asf1, stronger effect = lower value 0.262 | locus YJL129C, strain trk1, stronger effect = lower value 0.158 | locus YJL134W, strain LCB3, stronger effect = lower value 0.0524 | locus YJL154C, strain vps35, stronger effect = lower value 0.095 | locus YJL164C, strain tpk1, stronger effect = lower value 0.0775 | locus YJL166W, strain qcr8, stronger effect = lower value 0.0887 | locus YJL168C, strain set2, stronger effect = lower value 0.0577 | locus YJL187C, strain SWE1 (second series), stronger effect = lower value 0.0519 | locus YJR043C, strain POL32, stronger effect = lower value 0.064
